This is one part of a sample in which the strongest signals are shown more often than they occur.
Experiments:
Assay in all cases: glycan array binding signal (z-score within array); higher = stronger binding
Conditions in all cases: glycan notation: IUPAC condensed, linker removed
[1] = molecular target: Fuc(a1-2)Gal(b1-3)GalNAc
In short: (§1)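 From the Consortium for Functional Glycomics database, 3228 arrays were curated, keeping only those whose protein sequence was available. Binding is given as a within-array Z-score averaged across arrays sharing a protein sequence and across linkers. Negative Z-scores can be read as non-binding.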

[2] = molecular target: Fuc(a1-2)Gal(b1-3)GlcNAc(b1-3)[Neu5Ac(a2-6)Gal(b1-4)GlcNAc(b1-6)]Gal(b1-4)Glc
In short: as §1

[3] = molecular target: Fuc(a1-2)Gal(b1-3)GlcNAc6S
In short: as §1

[4] = molecular target: Fuc(a1-2)Gal(b1-3)[Fuc(a1-4)]GlcNAc(b1-2)Man(a1-3)[Fuc(a1-2)Gal(b1-3)[Fuc(a1-4)]GlcNAc(b1-2)Man(a1-6)]Man(b1-4)GlcNAc(b1-4)[Fuc(a1-6)]GlcNAc(b1-4)[Fuc(a1-6)]GlcNAc
In short: as §1

[5] = molecular target: Fuc(a1-2)Gal(b1-3)[Fuc(a1-4)]GlcNAc(b1-3)[Gal(b1-4)GlcNAc(b1-6)]Gal(b1-4)Glc
In short: as §1

[6] = molecular target: Fuc(a1-2)[Gal(a1-3)]Gal(b1-3)GlcNAc(b1-2)Man(a1-3)[Fuc(a1-2)[Gal(a1-3)]Gal(b1-3)GlcNAc(b1-2)Man(a1-6)]Man(b1-4)GlcNAc(b1-4)GlcNAc
In short: as §1

[7] = molecular target: Fuc(a1-2)[Gal(a1-3)]Gal(b1-3)GlcNAc(b1-2)Man(a1-3)[Fuc(a1-2)[Gal(a1-3)]Gal(b1-3)GlcNAc(b1-2)Man(a1-6)]Man(b1-4)GlcNAc(b1-4)[Fuc(a1-6)]GlcNAc
In short: as §1

[8] = molecular target: Fuc(a1-2)[Gal(a1-3)]Gal(b1-3)GlcNAc(b1-3)GalNAc
In short: as §1

[9] = molecular target: Fuc(a1-2)[Gal(a1-3)]Gal(b1-4)GlcNAc(b1-2)Man(a1-3)[Fuc(a1-2)[Gal(a1-3)]Gal(b1-4)GlcNAc(b1-2)Man(a1-6)]Man(b1-4)GlcNAc(b1-4)[Fuc(a1-6)]GlcNAc
In short: as §1

[10] = molecular target: Fuc(a1-2)[GalNAc(a1-3)]Gal
In short: as §1

[11] = molecular target: Fuc(a1-2)[GalNAc(a1-3)]Gal(b1-3)GlcNAc(b1-3)GalNAc
In short: as §1

[12] = molecular target: Fuc(a1-2)[GalNAc(a1-4)]Gal(b1-4)GlcNAc
In short: as §1

[13] = molecular target: Fuc(a1-3)[Gal(b1-4)]Glc6S
In short: as §1

[14] = molecular target: Gal(a1-3)Gal(b1-4)GlcNAc
In short: as §1

[15] = molecular target: Gal(b1-3)GalNAc(b1-3)Gal
In short: as §1

[16] = molecular target: Gal(b1-3)[Fuc(a1-4)]GlcNAc(b1-2)Man(a1-3)[Gal(b1-3)[Fuc(a1-4)]GlcNAc(b1-2)Man(a1-6)]Man(b1-4)GlcNAc(b1-4)[Fuc(a1-6)]GlcNAc
In short: as §1

[17] = molecular target: Gal(b1-4)GlcNAc(b1-3)Gal(b1-4)GlcNAc(b1-3)Gal(b1-4)GlcNAc(b1-2)Man(a1-3)[Gal(b1-4)GlcNAc(b1-3)Gal(b1-4)GlcNAc(b1-3)Gal(b1-4)GlcNAc(b1-2)Man(a1-6)]Man(b1-4)GlcNAc(b1-4)GlcNAc
In short: as §1

[18] = molecular target: Gal(b1-4)GlcNAc(b1-3)Gal(b1-4)GlcNAc(b1-3)Gal(b1-4)GlcNAc(b1-2)[Gal(b1-4)GlcNAc(b1-3)Gal(b1-4)GlcNAc(b1-3)Gal(b1-4)GlcNAc(b1-6)]Man(a1-6)[Gal(b1-4)GlcNAc(b1-3)Gal(b1-4)GlcNAc(b1-3)Gal(b1-4)GlcNAc(b1-2)Man(a1-3)]Man(b1-4)GlcNAc(b1-4)[Fuc(a1-6)]GlcNAc
In short: as §1

[19] = molecular target: Gal(b1-4)GlcNAc(b1-3)Gal(b1-4)GlcNAc(b1-3)Gal(b1-4)GlcNAc(b1-3)Gal(b1-4)GlcNAc(b1-2)Man(a1-3)[Gal(b1-4)GlcNAc(b1-3)Gal(b1-4)GlcNAc(b1-3)Gal(b1-4)GlcNAc(b1-3)Gal(b1-4)GlcNAc(b1-2)Man(a1-6)]Man(b1-4)GlcNAc(b1-4)GlcNAc
In short: as §1

[20] = molecular target: Gal(b1-4)GlcNAc(b1-3)Gal(b1-4)GlcNAc(b1-3)Gal(b1-4)GlcNAc(b1-3)Gal(b1-4)GlcNAc(b1-2)[Gal(b1-4)GlcNAc(b1-3)Gal(b1-4)GlcNAc(b1-3)Gal(b1-4)GlcNAc(b1-3)Gal(b1-4)GlcNAc(b1-6)]Man(a1-6)[Gal(b1-4)GlcNAc(b1-3)Gal(b1-4)GlcNAc(b1-3)Gal(b1-4)GlcNAc(b1-3)Gal(b1-4)GlcNAc(b1-2)Man(a1-3)]Man(b1-4)GlcNAc(b1-4)[Fuc(a1-6)]GlcNAc
In short: as §1

[21] = molecular target: Gal(b1-4)GlcNAc(b1-3)Gal(b1-4)GlcNAc(b1-6)[Gal(b1-3)]GalNAc
In short: as §1

[22] = molecular target: Gal(b1-4)GlcNAc(b1-3)Gal(b1-4)[Fuc(a1-3)]GlcNAc(b1-3)Gal(b1-4)[Fuc(a1-3)]GlcNAc
In short: as §1

[23] = molecular target: Gal(b1-4)GlcNAc(b1-6)GalNAc
In short: as §1

[24] = molecular target: Gal3S(b1-4)[Fuc(a1-3)]Glc6S
In short: as §1

[25] = molecular target: Gal6S(b1-4)GlcNAc
In short: as §1

[26] = molecular target: GalNAc(b1-3)Gal(a1-4)Gal(b1-4)GlcNAc(b1-3)Gal(b1-4)Glc
In short: as §1

[27] = molecular target: GlcNAc(a1-4)Gal(b1-4)GalNAc
In short: as §1

[28] = molecular target: GlcNAc(a1-6)Gal(b1-4)GlcNAc
In short: as §1

[29] = molecular target: GlcNAc(b1-2)Man(a1-3)[GlcNAc(b1-2)Man(a1-6)]Man(b1-4)GlcNAc(b1-4)[Fuc(a1-6)]GlcNAc
In short: as §1

[30] = molecular target: GlcNAc(b1-3)Gal(b1-4)GlcNAc(b1-3)Gal(b1-4)GlcNAc(b1-3)Gal(b1-4)GlcNAc(b1-3)Gal(b1-4)GlcNAc(b1-2)Man(a1-3)[GlcNAc(b1-3)Gal(b1-4)GlcNAc(b1-3)Gal(b1-4)GlcNAc(b1-3)Gal(b1-4)GlcNAc(b1-3)Gal(b1-4)GlcNAc(b1-2)Man(a1-6)]Man(b1-4)GlcNAc(b1-4)[Fuc(a1-6)]GlcNAc
In short: as §1

[31] = molecular target: GlcNAc(b1-4)Gal(b1-4)GlcNAc
In short: as §1

[32] = molecular target: GlcNAc(b1-4)GlcNAc(b1-4)GlcNAc(b1-4)GlcNAc(b1-4)GlcNAc
In short: as §1

[33] = molecular target: Man(a1-2)Man(a1-6)[Man(a1-3)]Man(a1-6)[Man(a1-2)Man(a1-2)Man(a1-3)]Man
In short: as §1

[34] = molecular target: Man(a1-3)[Man(a1-6)]Man(a1-6)[Man(a1-3)]Man
In short: as §1

[35] = molecular target: Neu5Ac(a2-3)Gal(b1-3)GalNAc
In short: as §1

[36] = molecular target: Neu5Ac(a2-3)Gal(b1-3)GalNAc6S
In short: as §1

[37] = molecular target: Neu5Ac(a2-3)Gal(b1-3)GlcNAc(b1-6)GalNAc
In short: as §1

[38] = molecular target: Neu5Ac(a2-3)Gal(b1-4)GlcNAc(b1-6)[Neu5Ac(a2-3)Gal(b1-3)]GalNAc
In short: as §1

[39] = molecular target: Neu5Ac(a2-3)Gal6S(b1-4)[Fuc(a1-3)]GlcNAc
In short: as §1

[40] = molecular target: Neu5Ac(a2-6)Gal(b1-4)GlcNAc(b1-2)Man(a1-6)[GlcNAc(b1-2)Man(a1-3)]Man(b1-4)GlcNAc(b1-4)GlcNAc
In short: as §1

[41] = molecular target: Neu5Ac(a2-6)Gal(b1-4)GlcNAc(b1-6)[Gal(b1-3)]GalNAc
In short: as §1

[42] = molecular target: Neu5Ac(a2-8)Neu5Ac(a2-3)Gal(b1-3)GalNAc(b1-4)[Neu5Ac(a2-8)Neu5Ac(a2-3)]Gal(b1-4)Glc
In short: as §1

[43] = molecular target: Neu5Ac9Ac(a2-3)Gal(b1-3)GlcNAc
In short: as §1

[44] = molecular target: Neu5Ac9Ac(a2-6)Gal(b1-4)GlcNAc
In short: as §1

[45] = molecular target: Neu5Gc(a2-3)Gal(b1-3)[Fuc(a1-4)]GlcNAc
In short: as §1

[46] = molecular target: Neu5Gc(a2-8)Neu5Gc(a2-6)Gal(b1-4)GlcNAc
In short: as §1

B1: EUL D1A (Oryza sativa) (protein)
chain: MFGFGHHHNQAPAAPSDPNQIFKIFCRANENYCLTVRDSAVVLAPVNPKDEHQHWFKDMRFSTKVKDGEGMPAFALVNKATGLAVKHSLGQSHPVKLVPFNPEYEDASVLWTESKDVGKGFRCIRMVNNTRLNLDAFHGDKDHGGVRDGTTVVLWEWCKGDNQSWKILPWGPEAHSSSPGAATACTIGGVPVHTVRVFSAAGEDYCLTVRNGTACLAPKNPRDDYQHWIKDMRHSNKIRDEEGYPAFALVNKVTGEAIKHSTGQGHPVKLVPYNPEYQDESVLWTESKDVGKGFRCIRMVNNIYLNFDAFHGDKDHGGIHDGTEIVLWKWCEGDNQRWKILPWILEQKLISEEDLNSAVDHHHHHH
glycan array binding signal (z-score) [1]: -0.934 | glycan array binding signal (z-score) [2]: -0.444 | glycan array binding signal (z-score) [3]: 0.203 | glycan array binding signal (z-score) [4]: 2.92 | glycan array binding signal (z-score) [5]: 1.23 | glycan array binding signal (z-score) [6]: 0.066 | glycan array binding signal (z-score) [7]: -1.06 | glycan array binding signal (z-score) [8]: -0.79 | glycan array binding signal (z-score) [9]: 0.315 | glycan array binding signal (z-score) [10]: -0.299 | glycan array binding signal (z-score) [11]: 0.318 | glycan array binding signal (z-score) [12]: -0.759 | glycan array binding signal (z-score) [13]: 1.6 | glycan array binding signal (z-score) [14]: -0.8 | glycan array binding signal (z-score) [15]: -0.437 | glycan array binding signal (z-score) [16]: 0.658 | glycan array binding signal (z-score) [17]: 2.18 | glycan array binding signal (z-score) [18]: 2.54 | glycan array binding signal (z-score) [19]: 2.32 | glycan array binding signal (z-score) [20]: 2.71 | glycan array binding signal (z-score) [21]: 2.71 | glycan array binding signal (z-score) [22]: -0.649 | glycan array binding signal (z-score) [23]: 0.031 | glycan array binding signal (z-score) [24]: 2.51 | glycan array binding signal (z-score) [25]: -0.407 | glycan array binding signal (z-score) [26]: -0.333 | glycan array binding signal (z-score) [27]: -0.573 | glycan array binding signal (z-score) [28]: 2.67 | glycan array binding signal (z-score) [29]: 2.33 | glycan array binding signal (z-score) [30]: 1.58 | glycan array binding signal (z-score) [31]: -1.13 | glycan array binding signal (z-score) [32]: 0.586 | glycan array binding signal (z-score) [33]: 2.83 | glycan array binding signal (z-score) [34]: -0.067 | glycan array binding signal (z-score) [35]: -0.87 | glycan array binding signal (z-score) [36]: 2.32 | glycan array binding signal (z-score) [37]: -1.15 | glycan array binding signal (z-score) [38]: 2.69 | glycan array binding signal (z-score) [39]: -0.714 | glycan array binding signal (z-score) [40]: 1.83 | glycan array binding signal (z-score) [41]: -0.319 | glycan array binding signal (z-score) [42]: 0.293 | glycan array binding signal (z-score) [43]: -0.59 | glycan array binding signal (z-score) [44]: -0.088 | glycan array binding signal (z-score) [45]: 0.008 | glycan array binding signal (z-score) [46]: -0.137
